Source: PubChem
Hits are enriched below; roughly 11% of the tested compounds scored in any of these assays.
JMJD2A Tudor: qHTS Assay for Inhibitors of JMJD2A-Tudor Domain; Potency, µM (highest dose often 114 µM), inactives show at the top dose activity change, negative = inhibition, usual class: inhibitors; AlphaScreen JMJD2A-Tudor / H3K4me3 peptide binding; AID 504339, 2011; 390,000 tested, 4.4% active; note: % is set by controls: 0 for no effect and ±100 for the full control effect; nearly all actives have a fitted effect of over 50% in size
HP1b chromo inh: HTS for Inhibitors of HP1-beta Chromodomain Interactions with Methylated Histone Tails; AlphaScreen HP1-beta / biotin-H3K9me3 peptide binding; Potency, µM (series often up to 114 µM), for inactives: at the top dose activity change, negative = inhibition, usual class: inhibitors; 390,000 tested, 0.56% active; AID 540317, 2011; note: nearly all actives have a fitted effect of over 70% in size
Target sequence (P83916 whole entry, looked up): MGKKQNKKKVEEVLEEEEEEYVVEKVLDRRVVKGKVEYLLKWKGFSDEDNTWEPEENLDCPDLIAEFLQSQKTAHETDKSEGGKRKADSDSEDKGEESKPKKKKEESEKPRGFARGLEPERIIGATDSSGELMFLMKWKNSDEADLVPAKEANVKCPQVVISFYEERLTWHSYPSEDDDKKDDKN
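AlphaScreen: HP1-beta (50 nM) preformed 30 min with biotin-H3(1-18)K9me3 peptide (50 nM) in PBS pH 7.4, 0.01% Tween-20. Compound added for 30 min at RT, then streptavidin donor/nickel chelate acceptor beads (10 ug/mL) for 30 min.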
BAZ2B block: qHTS Assay for Inhibitors of BAZ2B; 360,000 tested, 4.4% active; AID 504333, 2011; Bromodomain adjacent to zinc finger domain protein 2B (Homo sapiens), Q9UIF8; Potency, µM (top dose mostly 114 µM), for the others: at the highest dose activity change, negative = inhibition, hits mostly inhibitors; AlphaScreen BAZ2B-H3K14Ac peptide displacement; note: % is set by controls: 0 for no effect and ±100 for the full control effect; nearly all actives have a fitted effect of over 60% in size
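Compounds, titrated to a top concentration of 110 uM, were incubated 30 min at room temperature with preformed BAZ2B/acetyl-K14 H3 peptide complex (50 nM each). Proximity signal was measured by AlphaScreen after 20 min with beads.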
G9a inh: qHTS Assay for Inhibitors of Histone Lysine Methyltransferase G9a; Potency, µM (series often up to 102 µM), inactives show at the top dose activity, negative = inhibition, usual class: inhibitors; 350,000 tested, 8.8% active; G9a H3K9 monomethylation, AlphaScreen, 2 h; note: % is set by controls: 0 for no effect and ±100 for the full control effect; nearly all actives have a fitted effect of over 75% in size
Target sequence (Q96KQ7 913-1193 limits assumed): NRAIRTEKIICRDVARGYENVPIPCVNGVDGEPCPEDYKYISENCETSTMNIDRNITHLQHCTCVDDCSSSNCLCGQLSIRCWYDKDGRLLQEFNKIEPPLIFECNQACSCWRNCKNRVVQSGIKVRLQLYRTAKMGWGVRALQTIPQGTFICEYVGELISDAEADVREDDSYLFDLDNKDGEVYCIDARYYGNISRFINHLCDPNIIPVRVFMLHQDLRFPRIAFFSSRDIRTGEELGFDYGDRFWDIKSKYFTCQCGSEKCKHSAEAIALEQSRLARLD
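AlphaScreen read-out: biotin-H3K9 peptide (500 nM) methylation by 20 nM enzyme with 20 uM SAM, 2 h at room temperature after 15 min compound preincubation; anti-monomethyl H3K9 antibody plus donor/acceptor beads, 10 min dark.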
L3MBTL1 inh: qHTS Assay for the Inhibitors of L3MBTL1; Lethal(3)malignant brain tumor-like protein 1 (Homo sapiens), Q9Y468; AlphaScreen L3MBTL1–H3K9me1 peptide binding; Potency, µM (highest dose often 57.1 µM), for the others: at the highest dose activity, negative = inhibition, hits mostly inhibitors; 230,000 tested, 0.66% active; note: % is set by controls: 0 for no effect and ±100 for the full control effect; nearly all actives have a fitted effect of over 60% in size
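Read-out is AlphaScreen signal from streptavidin donor and nickel chelate acceptor beads (10 ug/mL final each) bridging L3MBTL1 (50 nM) and biotinylated K9-monomethylated H3(1-15) peptide (75 nM), after 30 min compound exposure at room temperature.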
* marks the source's active call; other numbers are inactive results; ? = inconclusive; . = no result shown; [ ] = another dose, or the depositor's remark. Calls come from the whole dose curve; as a rule, active = well fitted inhibition curve with a large enough effect; inconclusive = small, poorly fitted or top-dose-only effect; inactive = no such curve, though single readings can be large or run the other way. Potency is the fitted concentration of half-maximal effect.

SMILES	JMJD2A Tudor	HP1b chromo inh	BAZ2B block	G9a inh	L3MBTL1 inh
CC(C)(C)c1ccc(C(=O)N2CC(=O)Nc3ccc(F)cc3C2c2ccc(F)cc2)cc1 (centres undefined)	-31%	5%	-27%	-48%[59 µM]	.
Cc1nc2ccccc2c2c(N)c3ccccc3n12	?	?	?	18µM*	.
CC(NC(=O)c1nn(C)c2c1CSc1ccccc1-2)c1ccccc1 (centres undefined)	6%	31%	-23%	?	.
NC(=O)C1CCN(c2nc(-c3ccccc3N)cs2)CC1	-14%	49%	?	?	-1%
C#CCOCCOCCOCCNc1nc(N2CCN(C(=O)[C@H](CCCCN)n3cc(CN)nn3)CC2)nc(N2CCN(C(=O)[C@H](CC(N)=O)n3cc(C(N)[C@H](C)CC)nn3)CC2)n1 (some centres undefined)	40µM*	15%	.	.	-8%
CCN1c2ccccc2-c2nc(SCC(=O)Nc3c(C)cc(C)cc3C)ncc2S1(=O)=O	-5%	2%	4%	1%[59 µM]	.
O=C(NCc1n[nH]c(=S)n1-c1ccc(F)cc1)c1ccc(S(=O)(=O)N2CCOCC2)cc1	13µM*	13%	-1%	14µM*	.
Cc1cccc(-c2nc3c4ccccc4nc(NCc4ccc(Cl)cc4)n3n2)c1	4%	.	7%	5%[59 µM]	.
COc1cc([N+](=O)[O-])cc(/C=N/NC(=O)c2ccc(NC(=O)c3ccc(C)cc3)cc2)c1O	0%[57.1 µM]	36%	12%	24%	-2%
Cc1cccc(N/N=C/c2ccncc2)c1	?	-9%	-39%	50µM*	.
CCC(=O)N1CCc2cc(S(=O)(=O)NCCC(=O)Nc3ccc(OC)c(Cl)c3)ccc21	-7%	35%	.	-3%[59 µM]	.
COc1ccc(-c2nc(CSCC(=O)N3CCN(c4cccc(C)c4C)CC3)c(C)o2)cc1OC	-30%	-23%	-34%	-28%[59 µM]	.
COc1ccc2c(-c3ccccc3)cc(N3CCOCC3)nc2c1	1.3µM*	25µM*	25µM*	2.2µM*	.
COc1ccc(Cn2c(-c3ccco3)nc3oc4ccccc4c(=O)c3c2=O)cc1	-13%	40%	-5%	?	6%
CC1(C(=O)NNC(=O)c2cccc([N+](=O)[O-])c2)CC1(Br)Br (centres undefined)	-23%	85%	-35%	20µM*	.
COC(=O)c1ccc(NC(=O)c2cccc(Cl)c2)o1	-7%	14%	?	32%[59 µM]	3%
Cc1cccc(NC(=O)c2sc3nc(N)c(C#N)cc3c2N)c1	35µM*	12%	-10%	10µM*	-4%
Cc1ccc(NC(=O)CN(C)C(=O)c2ccc(Cl)c([N+](=O)[O-])c2)cc1	-18%	9%	1%	22µM*	-2%
O=C1c2ccccc2C(=O)c2c(O)c(O)cc(O)c21	22µM*	11µM*	.	?	?
O=C(NCCNCc1ccc(F)cc1)c1ccco1	3.5µM*	?	50µM*	7.9µM*	.
COc1ccc2c(/C=N/Nc3ccc(C(=O)O)cc3)c[nH]c2c1	?	9%	?	?	.
COc1ccc(CCNC(=O)c2c(C)oc3nc(C)nc(N4CCOCC4)c23)cc1OC	-8%	26%	8%[57.1 µM]	-9%[59 µM]	.
COc1ccc(-n2c(C)cc(/C=C3\SC(=O)NC3=O)c2C)cc1	?	21%	-23%	22µM*	.
COc1ccc(CNC2CCCCC2C)c(OC)c1 (centres undefined)	2µM*	?	56µM*	14µM*	7%
COC(=O)c1scc(-c2ccc(C)cc2)c1S(=O)(=O)Nc1ccc(N(C)C)cc1	?	?	8.9µM*	?	.
SMILES	JMJD2A Tudor	HP1b chromo inh	BAZ2B block	G9a inh	L3MBTL1 inh
Cc1cnn(CCC(=O)NNC(=S)Nc2cccc(Cl)c2)c1	-20%	42%	8%	50µM*	-3%
Cc1nnc(SCc2ccc([N+](=O)[O-])cc2)o1	13µM*	-24%	?	-8%	3%
O=C(CN1CCSCC1)N/N=C/c1ccccc1F	3.2µM*	?	50µM*	1%[12.7 µM]	.
Cc1c(/C(O)=C2\C(=O)C(=O)N(CCN(C)C)C2c2cccnc2)cnn1-c1ccccc1 (centres undefined)	-4%	24%	-6%	?	1%
COc1ccc(CC(=O)Nc2nc(-c3ccc(F)c(F)c3)cs2)cc1	-8%	6%	10%	-13%	.
CO[C@@]1(NC(=O)CSCC#N)C(=O)N2C(C(=O)O)=C(CSc3nnnn3C)CSC21 (some centres undefined)	.	.	.	-40%[2.33 µM]	.
CCOc1ccc(NC2=CC(=O)C(=O)c3ccccc32)cc1	-28%	-8%	.	.	.
CC(=O)c1c(C)[nH]c(C(=O)OCc2cccc(C)c2)c1C	-10%	-1%	50µM*	-49%	.
Cc1ccc2oc(-c3ccc(Cl)c(NC(=O)c4ccc(OC(C)C)cc4)c3)nc2c1	8%	20%	8%	12%[59 µM]	.
CCOc1ccc(CCNC(=O)CSc2n[nH]c(N)n2)cc1OCC	18µM*	?	-23%	8.9µM*	.
Oc1ccc(Cl)cc1C1C=C(c2ccc3c(c2)OCO3)NC(c2cc(Br)ccc2F)N1 (centres undefined)	?	-80%	.	.	.
COc1ccc(NC(=O)CN(c2ccc([N+](=O)[O-])cc2)S(=O)(=O)c2ccccc2)cc1	-29%	2%	3%	?	-3%
Cc1c(O)nc(SCC(=O)Nc2cccc(C(F)(F)F)c2)n(-c2ccccc2)c1=O	-23%	-3%	-30%	45µM*	.
Cc1cc(NC(=O)C(C)SCC(=O)Nc2ccccc2C(C)(C)C)no1 (centres undefined)	2%	36%	6%	9%[2.33 µM]	2%
N#CC(OC(=O)c1ccccc1)c1cccc([N+](=O)[O-])c1 (centres undefined)	?	-16%	.	.	.
COc1ccc(NC(=O)CSc2oc(-c3ccc(F)cc3)nc2S(=O)(=O)c2ccc(C)cc2)c(OC)c1	?	?	-20%	?	.
O=C(NC(NC(=S)Nc1c(Cl)cccc1Cl)C(Cl)(Cl)Cl)OCc1ccccc1 (centres undefined)	-17%	10%	-23%	3.2µM*	-13%
CCOC(=O)c1c(-c2ccc(C)c(C)c2)csc1NC(=O)C1CC=CCC1C(=O)O (centres undefined)	-16%	14%	-6%	11%	.
c1nc(NCC2CCCO2)c2ccc(-c3ccc4c(c3)OCO4)cc2n1 (centres undefined)	79µM*	.	.	.	.
O=S(=O)(c1cccs1)N1CCN(CC(O)COc2cccc(Br)c2)CC1 (centres undefined)	3.2µM*	?	79µM*	?	.
